Results: PubChem BioAssay (NCATS)
Inconclusive results are not listed. Activity calls are given as the source filed them. Calls follow the shape of the dose curve; as a rule, active = well fitted curve in the direction sought with a large enough effect; inconclusive = small, poorly fitted or top-dose-only effect, or another doubt; inactive = no such curve, though single readings can be large; an effect the other way counts as inactive or inconclusive.

How the values were obtained:
[1] = biological target: Ubiquitin carboxyl-terminal hydrolase 1 (Homo sapiens) (UniProt O94782); experiment: Inhibitors of USP1/UAF1: Pilot qHTS (AID 504865);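 also: rhodamine fluorescence freed from ubiquitin-rhodamine substrate followed over time; top concentration of the series differs between compounds; % is scaled to controls: 0 for no effect and ±100 for the full control effect; nearly all actives have a fitted effect of over 35% in size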
Chain of Ubiquitin carboxyl-terminal hydrolase 1 (Homo sapiens) (O94782 whole entry, looked up): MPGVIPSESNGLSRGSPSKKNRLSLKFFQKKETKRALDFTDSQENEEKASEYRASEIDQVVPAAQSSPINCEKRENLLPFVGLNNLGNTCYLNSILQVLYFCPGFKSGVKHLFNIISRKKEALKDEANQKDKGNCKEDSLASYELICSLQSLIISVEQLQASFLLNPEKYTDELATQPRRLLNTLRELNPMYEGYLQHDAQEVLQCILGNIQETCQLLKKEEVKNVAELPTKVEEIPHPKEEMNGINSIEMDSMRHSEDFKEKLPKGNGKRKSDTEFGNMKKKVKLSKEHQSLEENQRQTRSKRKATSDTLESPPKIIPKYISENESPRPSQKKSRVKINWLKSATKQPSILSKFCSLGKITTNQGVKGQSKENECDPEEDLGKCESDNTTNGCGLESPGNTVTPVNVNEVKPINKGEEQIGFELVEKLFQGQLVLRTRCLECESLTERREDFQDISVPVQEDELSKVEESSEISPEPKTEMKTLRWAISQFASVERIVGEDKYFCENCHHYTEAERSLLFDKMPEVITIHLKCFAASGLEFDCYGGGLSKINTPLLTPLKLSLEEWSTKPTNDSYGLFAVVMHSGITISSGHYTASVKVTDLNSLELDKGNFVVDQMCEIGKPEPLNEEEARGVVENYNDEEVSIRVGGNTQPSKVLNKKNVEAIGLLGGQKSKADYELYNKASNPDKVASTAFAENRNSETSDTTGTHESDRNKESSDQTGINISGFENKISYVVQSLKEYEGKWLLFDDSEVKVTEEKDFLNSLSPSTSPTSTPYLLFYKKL
Procedure, shortened: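 1nM USP1/UAF1 + cpd, 15 min RT; start w/ Ub-Rho 150nM final; kinetic FL 480/540 nm, 6 reads q60 s. Buffer 50mM HEPES pH 7.8, 0.5mM EDTA, 1mM TCEP, 0.01% Tween-20, 0.1 mg/ml BSA.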

[2] = biological target: Luciferin 4-monooxygenase (Photinus pyralis) (UniProt P08659); experiment: Biochemical firefly luciferase enzyme assay for NPC (AID 624030);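 also: purified P. pyralis luciferase at 10 nM with luciferin and ATP substrate; 0% = DMSO and -100% = full luciferase inhibition by PTC124 control; nearly all actives have a fitted effect of over 70% in size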
Chain of Luciferin 4-monooxygenase (Photinus pyralis) (P08659 whole entry, looked up): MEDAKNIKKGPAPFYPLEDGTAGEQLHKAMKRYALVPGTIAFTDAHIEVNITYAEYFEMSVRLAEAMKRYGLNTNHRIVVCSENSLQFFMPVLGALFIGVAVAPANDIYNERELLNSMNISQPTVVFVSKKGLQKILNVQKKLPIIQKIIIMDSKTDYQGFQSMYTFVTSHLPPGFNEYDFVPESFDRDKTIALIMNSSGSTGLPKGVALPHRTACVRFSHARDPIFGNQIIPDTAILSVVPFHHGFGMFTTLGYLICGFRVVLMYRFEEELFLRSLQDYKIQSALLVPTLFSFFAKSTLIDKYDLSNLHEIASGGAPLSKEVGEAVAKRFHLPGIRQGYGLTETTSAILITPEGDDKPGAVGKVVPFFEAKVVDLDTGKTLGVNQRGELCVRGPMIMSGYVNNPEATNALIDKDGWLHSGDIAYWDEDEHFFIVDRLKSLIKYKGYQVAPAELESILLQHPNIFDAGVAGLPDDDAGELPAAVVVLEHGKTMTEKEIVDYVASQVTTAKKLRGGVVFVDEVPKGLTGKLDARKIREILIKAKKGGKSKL
Procedure, shortened: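 Direct inhibition of firefly luciferase enzyme (10 nM final, 50 mM Tris Acetate) assessed by luminescence within 5 minutes. Percent activity scaled between DMSO and PTC124 positive control, with concentration-effect curves classified by fit quality and response.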

[3] = S16 Schwann cell viability assay (CellTiter-Glo assay) (AID 624031);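 also: cellular ATP luminescence as a viability measure; plate controls were DMSO-treated cells for no effect and cell-free wells for full effect; nearly all actives have a fitted effect of over 70% in size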
Procedure, shortened: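 Untransfected S16 rat Schwann cells; compound 24 h, 37 °C/5% CO2; CellTiter-Glo ATP luminescence. % activity vs no-cell wells and DMSO controls (0%); concentration-effect curves classed by r2, response magnitude, activity.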

[4] = S16 Schwann cell PMP22 intronic element firefly luciferase assay (AID 624032);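 also: plate controls were DMSO for no effect and PTC124 positive control mean for full effect; nearly all actives have a fitted effect of over 30% in size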
Procedure, shortened: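 Luciferase reporter of PMP22 intronic-element expression in stably transfected S16 rat Schwann cells, read by ONE-Glo luminescence after 24 h compound exposure at 37 C. Activity scaled between DMSO (0%) and positive-control PTC124; concentration-effect curves quality-classified.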

[5] = qHTS profiling for inhibitors of Plasmodium falciparum proliferation (AID 504749);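 also: 0% = DMSO vehicle and full inhibition = artemisinin control; nearly all actives have a fitted effect of over 60% in size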; details: P. falciparum in erythrocytes, SYBR Green DNA, 72 h, at 28.7 µM (top of the series)
Procedure, shortened: (§1)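 SYBR Green fluorescence of parasite DNA, read after lysis and overnight dark incubation, measured growth over 72 h in erythrocyte culture at 0.3% parasitemia and 2.5% hematocrit. Data normalised to DMSO and 0.29 uM artemisinin, with plate-drift correction.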

[6] = system: 3D7; experiment: as above; details: P. falciparum in erythrocytes, SYBR Green DNA, 72 h; series mostly up to 28.7 µM
Procedure, shortened: as §1

[7] = system: 7G8; experiment: as above; details: P. falciparum in erythrocytes, SYBR Green DNA, 72 h; series mostly up to 28.7 µM
Procedure, shortened: as §1

[8] = system: AA1029; experiment: as above; details: P. falciparum in erythrocytes, SYBR Green DNA, 72 h; series mostly up to 28.7 µM
Procedure, shortened: as §1

[9] = system: AS120; experiment: as above; details: P. falciparum in erythrocytes, SYBR Green DNA, 72 h; series mostly up to 28.7 µM
Procedure, shortened: as §1

[10] = system: ATS189; experiment: as above; details: P. falciparum in erythrocytes, SYBR Green DNA, 72 h; series mostly up to 28.7 µM
Procedure, shortened: as §1

[11] = system: ATS95; experiment: as above; details: P. falciparum in erythrocytes, SYBR Green DNA, 72 h; series mostly up to 28.7 µM
Procedure, shortened: as §1

[12] = system: C2A; experiment: as above; details: P. falciparum in erythrocytes, SYBR Green DNA, 72 h; series mostly up to 28.7 µM
Procedure, shortened: as §1

[13] = system: CP185; experiment: as above; details: P. falciparum in erythrocytes, SYBR Green DNA, 72 h; series mostly up to 28.7 µM
Procedure, shortened: as §1

[14] = system: CP191; experiment: as above; details: P. falciparum in erythrocytes, SYBR Green DNA, 72 h; series mostly up to 28.7 µM
Procedure, shortened: as §1

[15] = system: CP192; experiment: as above; details: P. falciparum in erythrocytes, SYBR Green DNA, 72 h; series mostly up to 28.7 µM
Procedure, shortened: as §1

[16] = system: CP194; experiment: as above; details: P. falciparum in erythrocytes, SYBR Green DNA, 72 h; series mostly up to 28.7 µM
Procedure, shortened: as §1

[17] = system: CP201; experiment: as above; details: P. falciparum in erythrocytes, SYBR Green DNA, 72 h; series mostly up to 28.7 µM
Procedure, shortened: as §1

[18] = system: CP203; experiment: as above; details: P. falciparum in erythrocytes, SYBR Green DNA, 72 h; series mostly up to 28.7 µM
Procedure, shortened: as §1

[19] = system: CP211; experiment: as above; details: P. falciparum in erythrocytes, SYBR Green DNA, 72 h; series mostly up to 28.7 µM
Procedure, shortened: as §1

[20] = system: CP215; experiment: as above; details: P. falciparum in erythrocytes, SYBR Green DNA, 72 h; series mostly up to 28.7 µM
Procedure, shortened: as §1

[21] = system: CP217; experiment: as above; details: P. falciparum in erythrocytes, SYBR Green DNA, 72 h; series mostly up to 28.7 µM
Procedure, shortened: as §1

[22] = system: CP237; experiment: as above; details: P. falciparum in erythrocytes, SYBR Green DNA, 72 h; series mostly up to 28.7 µM
Procedure, shortened: as §1

[23] = system: CP238; experiment: as above; details: P. falciparum in erythrocytes, SYBR Green DNA, 72 h; series mostly up to 28.7 µM
Procedure, shortened: as §1

[24] = system: CP247; experiment: as above; details: P. falciparum in erythrocytes, SYBR Green DNA, 72 h; series mostly up to 28.7 µM
Procedure, shortened: as §1

[25] = system: CP250; experiment: as above; details: P. falciparum in erythrocytes, SYBR Green DNA, 72 h; series mostly up to 28.7 µM
Procedure, shortened: as §1

[26] = system: CP252; experiment: as above; details: P. falciparum in erythrocytes, SYBR Green DNA, 72 h; series mostly up to 28.7 µM
Procedure, shortened: as §1

[27] = system: CP256; experiment: as above; details: P. falciparum in erythrocytes, SYBR Green DNA, 72 h; series mostly up to 28.7 µM
Procedure, shortened: as §1

[28] = system: CP260; experiment: as above; details: P. falciparum in erythrocytes, SYBR Green DNA, 72 h; series mostly up to 28.7 µM
Procedure, shortened: as §1

[29] = system: CP262; experiment: as above; details: P. falciparum in erythrocytes, SYBR Green DNA, 72 h; series mostly up to 28.7 µM
Procedure, shortened: as §1

[30] = system: CP265; experiment: as above; details: P. falciparum in erythrocytes, SYBR Green DNA, 72 h; series mostly up to 28.7 µM
Procedure, shortened: as §1

[31] = system: CP266; experiment: as above; details: P. falciparum in erythrocytes, SYBR Green DNA, 72 h; series mostly up to 28.7 µM
Procedure, shortened: as §1

[32] = system: CP268; experiment: as above; details: P. falciparum in erythrocytes, SYBR Green DNA, 72 h; series mostly up to 28.7 µM
Procedure, shortened: as §1

[33] = system: CP269; experiment: as above; details: P. falciparum in erythrocytes, SYBR Green DNA, 72 h; series mostly up to 28.7 µM
Procedure, shortened: as §1

[34] = system: CP286; experiment: as above; details: P. falciparum in erythrocytes, SYBR Green DNA, 72 h; series mostly up to 28.7 µM
Procedure, shortened: as §1

[35] = system: CP291; experiment: as above; details: P. falciparum in erythrocytes, SYBR Green DNA, 72 h; series mostly up to 28.7 µM
Procedure, shortened: as §1

[36] = system: CP297; experiment: as above; details: P. falciparum in erythrocytes, SYBR Green DNA, 72 h; series mostly up to 28.7 µM
Procedure, shortened: as §1

[37] = system: CP305; experiment: as above; details: P. falciparum in erythrocytes, SYBR Green DNA, 72 h; series mostly up to 28.7 µM
Procedure, shortened: as §1

[38] = system: CP315; experiment: as above; details: P. falciparum in erythrocytes, SYBR Green DNA, 72 h; series mostly up to 28.7 µM
Procedure, shortened: as §1

[39] = system: CP325; experiment: as above; details: P. falciparum in erythrocytes, SYBR Green DNA, 72 h; series mostly up to 28.7 µM
Procedure, shortened: as §1

[40] = system: CP329; experiment: as above; details: P. falciparum in erythrocytes, SYBR Green DNA, 72 h; series mostly up to 28.7 µM
Procedure, shortened: as §1

[41] = system: CP335; experiment: as above; details: P. falciparum in erythrocytes, SYBR Green DNA, 72 h; series mostly up to 28.7 µM
Procedure, shortened: as §1

[42] = system: DFO2036; experiment: as above; details: P. falciparum in erythrocytes, SYBR Green DNA, 72 h; series mostly up to 28.7 µM
Procedure, shortened: as §1

[43] = system: DIV14; experiment: as above; details: P. falciparum in erythrocytes, SYBR Green DNA, 72 h; series mostly up to 28.7 µM
Procedure, shortened: as §1

[44] = system: DIV17; experiment: as above; details: P. falciparum in erythrocytes, SYBR Green DNA, 72 h; series mostly up to 28.7 µM
Procedure, shortened: as §1

[45] = system: DIV30; experiment: as above; details: P. falciparum in erythrocytes, SYBR Green DNA, 72 h; series mostly up to 28.7 µM
Procedure, shortened: as §1

[46] = system: Dd2; experiment: as above; details: P. falciparum in erythrocytes, SYBR Green DNA, 72 h; series mostly up to 28.7 µM
Procedure, shortened: as §1

[47] = system: ECU; experiment: as above; details: P. falciparum in erythrocytes, SYBR Green DNA, 72 h; series mostly up to 28.7 µM
Procedure, shortened: as §1

[48] = system: FAB9; experiment: as above; details: P. falciparum in erythrocytes, SYBR Green DNA, 72 h; series mostly up to 28.7 µM
Procedure, shortened: as §1

[49] = system: GB4; experiment: as above; details: P. falciparum in erythrocytes, SYBR Green DNA, 72 h; series mostly up to 28.7 µM
Procedure, shortened: as §1

[50] = system: HB3; experiment: as above; details: P. falciparum in erythrocytes, SYBR Green DNA, 72 h; series mostly up to 28.7 µM
Procedure, shortened: as §1

[51] = system: ICS; experiment: as above; details: P. falciparum in erythrocytes, SYBR Green DNA, 72 h; series mostly up to 28.7 µM
Procedure, shortened: as §1

[52] = system: JCK; experiment: as above; details: P. falciparum in erythrocytes, SYBR Green DNA, 72 h; series mostly up to 28.7 µM
Procedure, shortened: as §1

[53] = system: N140; experiment: as above; details: P. falciparum in erythrocytes, SYBR Green DNA, 72 h; series mostly up to 28.7 µM
Procedure, shortened: as §1

[54] = system: P93_24; experiment: as above; details: P. falciparum in erythrocytes, SYBR Green DNA, 72 h; series mostly up to 28.7 µM
Procedure, shortened: as §1

[55] = system: P94_40; experiment: as above; details: P. falciparum in erythrocytes, SYBR Green DNA, 72 h; series mostly up to 28.7 µM
Procedure, shortened: as §1

[56] = system: PAD; experiment: as above; details: P. falciparum in erythrocytes, SYBR Green DNA, 72 h; series mostly up to 28.7 µM
Procedure, shortened: as §1

[57] = system: PC15; experiment: as above; details: P. falciparum in erythrocytes, SYBR Green DNA, 72 h; series mostly up to 28.7 µM
Procedure, shortened: as §1

[58] = system: PC26; experiment: as above; details: P. falciparum in erythrocytes, SYBR Green DNA, 72 h; series mostly up to 28.7 µM
Procedure, shortened: as §1

[59] = system: PC49; experiment: as above; details: P. falciparum in erythrocytes, SYBR Green DNA, 72 h; series mostly up to 28.7 µM
Procedure, shortened: as §1

[60] = system: SC27B; experiment: as above; details: P. falciparum in erythrocytes, SYBR Green DNA, 72 h; series mostly up to 28.7 µM
Procedure, shortened: as §1

[61] = system: TAB109; experiment: as above; details: P. falciparum in erythrocytes, SYBR Green DNA, 72 h; series mostly up to 28.7 µM
Procedure, shortened: as §1

[62] = system: TAB113; experiment: as above; details: P. falciparum in erythrocytes, SYBR Green DNA, 72 h; series mostly up to 28.7 µM
Procedure, shortened: as §1

[63] = system: TAB165; experiment: as above; details: P. falciparum in erythrocytes, SYBR Green DNA, 72 h; series mostly up to 28.7 µM
Procedure, shortened: as §1

[64] = system: W2; experiment: as above; details: P. falciparum in erythrocytes, SYBR Green DNA, 72 h; series mostly up to 28.7 µM
Procedure, shortened: as §1

CC12C=CC(=O)C=C1[C@@H](F)CC1C2C(O)CC2(C)C1CC[C@]2(O)C(=O)CO (stereo not given in full)
inactive: Potency [1] | Potency [2] | Potency [3] | Potency [4] | activity, negative = inhibition ([5]; parasite line A) 4.43% | activity, negative = inhibition ([5]; parasite line B) 5.63% | Potency [6] | Potency [7] | Potency [8] | Potency [9] | Potency [10] | Potency [11] | Potency [12] | Potency [13] | Potency [14] | Potency [15] | Potency [16] | Potency [17] | Potency [18] | Potency [19] | Potency [20] | Potency [21] | Potency [22] | Potency [23] | Potency [24] | Potency [25] | Potency [26] | Potency [27] | Potency [28] | Potency [29] | Potency [30] | Potency [31] | Potency [32] | Potency [33] | Potency [34] | Potency [35] | Potency [36] | Potency [37] | Potency [38] | Potency [39] | Potency [40] | Potency [41] | Potency [42] | Potency [43] | Potency [44] | Potency [45] | Potency [46] | Potency [47] | Potency [48] | Potency [49] | Potency [50] | Potency [51] | Potency [52] | Potency [53] | Potency [54] | Potency [55] | Potency [56] | Potency [57] | Potency [58] | Potency [59] | Potency [60] | Potency [61] | Potency [62] | Potency [63] | Potency [64]
